KCNQ2 pot – KCNQ2 (rat) channel potentiation; O88943; CHO-K1 KCNQ2, FluxOR thallium flux fluorescence; stronger effect = higher value; B-score at 10 µM; hit rate 0.54% among 310,000; AID 2239;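 active = fluorescence ratio B-score at least 3 SD of library B-scores, with initial fluorescence B-score within 3 of them, cut at about 5.3 in these data; same plate scores as AID 2156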;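 note: B-score of peak minus minimum over baseline fluorescence ratio after K+ and Tl+ stimulus; positive B-score means potentiation of KCNQ2 with more thallium influx and brighter signal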
Target sequence (O88943 whole entry, looked up): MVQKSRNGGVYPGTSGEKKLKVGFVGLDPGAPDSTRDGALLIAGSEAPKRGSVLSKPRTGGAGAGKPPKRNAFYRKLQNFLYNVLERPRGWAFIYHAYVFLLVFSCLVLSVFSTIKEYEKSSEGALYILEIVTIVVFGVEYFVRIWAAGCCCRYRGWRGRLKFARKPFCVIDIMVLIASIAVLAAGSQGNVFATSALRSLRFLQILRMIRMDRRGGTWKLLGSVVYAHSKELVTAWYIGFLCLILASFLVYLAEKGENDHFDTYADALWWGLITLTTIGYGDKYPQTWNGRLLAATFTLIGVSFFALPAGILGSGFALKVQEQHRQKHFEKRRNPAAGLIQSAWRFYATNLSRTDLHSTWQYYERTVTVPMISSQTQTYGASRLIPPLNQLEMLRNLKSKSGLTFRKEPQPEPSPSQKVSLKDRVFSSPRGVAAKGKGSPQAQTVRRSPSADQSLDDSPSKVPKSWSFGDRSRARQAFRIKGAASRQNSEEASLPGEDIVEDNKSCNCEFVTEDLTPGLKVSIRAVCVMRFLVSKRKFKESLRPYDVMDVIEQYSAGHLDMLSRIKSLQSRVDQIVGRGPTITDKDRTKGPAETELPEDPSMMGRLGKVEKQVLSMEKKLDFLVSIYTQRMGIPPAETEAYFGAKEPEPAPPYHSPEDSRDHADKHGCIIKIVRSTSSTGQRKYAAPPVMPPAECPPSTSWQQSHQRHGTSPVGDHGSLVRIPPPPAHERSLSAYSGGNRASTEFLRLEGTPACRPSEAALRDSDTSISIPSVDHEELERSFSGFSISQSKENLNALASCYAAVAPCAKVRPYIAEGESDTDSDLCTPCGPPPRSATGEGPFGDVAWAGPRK
KCNQ2 inh – KCNQ2 (rat) channel inhibition; O88943; CHO-K1 KCNQ2, FluxOR thallium flux, 20 min; stronger effect = lower value; B-score at 10 µM; hit rate 1.1% among 310,000; AID 2156;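 active = fluorescence ratio B-score at most minus 3 library SDs, with starting brightness B-score within 2 library SDs, cut at about -5.5 in these data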
Numbers stand for hits; 0 = inactive; - = not tested or not shown. Most compounds without a hit are left out; they make up all but 1.6% or so of the library.

SMILES	KCNQ2 pot	KCNQ2 inh
CCOC(=O)C1(Cc2ccccc2)CCCN(S(=O)(=O)N(C)C)C1 (stereo not drawn)	0	0
O=C(CSc1nnc(-c2ccco2)n1Cc1ccccc1)c1ccccc1	-	0
CC(C)NC(=O)CC(c1ccccc1)c1cc(Br)ccc1O (stereo not drawn)	0	0
CC1CCN(S(=O)(=O)c2nnc(NC(=O)c3ccccc3Br)s2)CC1	0	0
Cc1ncc(N=Nc2ccc(F)cc2)c(-c2ccc(Cl)cc2)n1	0	0
N#CC(C(=O)NC1CCCCC1)c1nc2ccccc2nc1N1CCN(c2ccc(F)cc2)CC1 (stereo not drawn)	0	-5.8
CCOC(=O)C1(CCc2ccccc2)CCN(C(=O)CN2C(=O)CSC2=O)CC1	-	0
COc1ccccc1NC(=O)C1CCCN1C(=O)Nc1ccc(F)cc1 (stereo not drawn)	-	0
COc1ccccc1NC(=O)NC1(C(=O)N2CCN(C)CC2)CCCCC1	-	0
O=C(CN(C(=O)c1csnn1)c1ccc(F)cc1)NCCc1ccccc1	0	0
Cc1nn(C)c(C(=O)N/N=C/c2ccc(-c3ccccc3)cc2)c1Cl	-	0
CCOc1ccccc1C(=O)NC(C(=O)NCc1ccccc1OC)C(C)C (stereo not drawn)	0	-6.23
O=C(Nc1nc(-c2ccccc2)cs1)c1ccc(N2CCOCC2)c([N+](=O)[O-])c1	0	-7.8
Cc1cc(C)c(C(=O)COC(=O)[C@H](C)Nc2ccc(C(F)(F)F)cc2[N+](=O)[O-])c(C)c1	0	-6.2
O=C(Cc1ccccc1)NCCSCc1ccc(Cl)cc1	0	0
O=C(c1ccccc1)N1CCN(c2ccc(Cl)cc2)CC1	-	0
O=C(CN(Cc1ccc(Br)cc1)S(=O)(=O)c1ccccc1)NCc1ccccn1	0	-6.5
Cn1c(SCc2ccccc2Cl)nc2ccccc21	-	0
COc1cccc(NC(=O)c2cc3ccccc3o/c2=N\O)c1	-	0
Cn1c(/N=C/c2c(O)ccc3ccccc23)nc2ccccc21	9.91	0
N=C1S/C(=C\c2ccco2)C(=O)N1c1nccs1	9.12	0
C=CCNC(=O)N1CCCC(N2CCN(c3ccccc3OC)CC2)C1 (stereo not drawn)	0	0
CC(NC(=O)C1CCCC1)c1ccc2c(c1)OCCO2 (stereo not drawn)	0	0
Cc1cc(-c2nnc(SCC(=O)Nc3ccc(F)cc3F)n2N)n[nH]1	0	0
CCOC(=O)C1CCN(C(=O)c2ccccc2CCc2ccccc2)CC1	-	0
SMILES	KCNQ2 pot	KCNQ2 inh
CCOC(=O)c1c(NC(=O)CC)sc(C(=O)NC2CCCC2)c1C	-	0
Cn1c(=O)n(C)c2cc(N3CCCCC3)c(NC(=O)c3cccc(Cl)c3)cc21	-	0
CCC(C(=O)NCc1cccnc1)n1nc(C)n2c(cc3occc32)c1=O (stereo not drawn)	-	0
COc1ccccc1CNC(=O)CCNS(=O)(=O)c1ccc2c(c1)CC(C)N2C(C)=O (stereo not drawn)	0	0
COc1ccccc1N1CCN(CCC(=O)Nc2cccc(Cl)c2)CC1	-	0
CN(C)/C=C\C(=C/C(=O)C(F)(F)F)Nc1ccccc1Oc1ccccc1	0	0
CC(C)CNC(=O)c1oc2ccccc2c1COc1ccccc1	0	-6.38
CCOc1ccccc1NC(=O)c1cc(CC(C)C)oc1C	0	-6.2
O=C(NCc1ccco1)Nc1ccc2snnc2c1	6.13	0
O=C(N/N=C/c1ccccc1)c1ccc(OCc2ccccc2)cc1	0	0
CC(=O)Nc1cc2nc(C)n(Cc3ccccc3[N+](=O)[O-])c2nc1C	-	0
O=C(O)CC(CN1C(=O)c2ccccc2C1=O)c1ccccc1 (stereo not drawn)	0	0
COC(=O)/C=C/c1ccc2c(c1)OCO2	0	0
O=C(Cc1cccs1)N1CCN(S(=O)(=O)c2ccc(Br)cc2)CC1	0	0
O=Cc1[nH]c2ccccc2c1N(C(=O)CCl)c1ccc([N+](=O)[O-])cc1	0	-12
COc1cccc(CCc2nnc(CCC(=O)NC(C)c3c(C)nn(C)c3C)o2)c1 (stereo not drawn)	0	0
CC(C)c1nc(SCC(=O)Nc2nccs2)c2ccccc2n1	0	0
COCCOC(=O)c1c(NC(=O)CN2CCCc3ccccc32)sc(C(N)=O)c1C	0	0
CCc1cccc(C)c1NC(=O)CN(C)Cc1ccccc1F	-	0
CC1Cc2ccccc2N1C(=O)CCn1c(=O)sc2ccccc21 (stereo not drawn)	0	-6
Cc1ccc(-c2nnc(N3CCC(C)CC3)c3ccccc23)cc1	-	0
Cc1nc2c(C(=O)NCc3ccccc3Cl)c[nH]n2c(=O)c1Cl	-	0
O=C(CN1CCCCCC1)Nc1ccccc1[N+](=O)[O-]	-	0
CCOc1ccccc1NC(=O)C(NCC1CCCCC1)c1ccccc1 (stereo not drawn)	0	-5.78
CCOC(=O)C1CCCN(CCC(=O)Nc2cccc(Cl)c2C)C1 (stereo not drawn)	0	0
SMILES	KCNQ2 pot	KCNQ2 inh
O=C(O)c1cnc(-c2ccccc2)nc1Oc1ccccc1	-	0
CCN1CCN(CCNC(=O)c2ccc(CS(=O)c3ccc(Br)cc3)o2)CC1 (stereo not drawn)	5.61	0
COc1cccc(OCc2cc(C(=O)NCCN3CCCCC3CO)no2)c1 (stereo not drawn)	0	0
Cc1cc(CN2CCCC(N3CCc4ccccc4C3)C2)cc(C)c1O (stereo not drawn)	-	0
COc1ccccc1N1CCN(C(=O)COc2ccc(S(=O)(=O)NC(C)(C)C)cc2)CC1	0	0
O=C(c1ccc(Cl)c(Cl)c1)N1CCC(=O)N(C(COCc2ccc(Cl)cc2)Cc2ccccc2)CC1 (stereo not drawn)	0	-5.9
COc1ccccc1N1CCN(/N=C/c2cccc(OC)c2OC)CC1	0	-7.3
COc1ccc(C(=O)/C=C/c2cn(CC(O)CN3CCN(C)CC3)c3ccccc23)cc1OC (stereo not drawn)	-	0
Cc1cc(-c2ccn[nH]2)c(C)s1	-	0
c1ccc(N/N=C(\Cc2ncc[nH]2)c2ccccc2)cc1	-	0
Oc1ccc(Cl)cc1C1=NNC(c2cccs2)C1 (stereo not drawn)	12	0
Cc1cc(C)c2nc(N(CCN(C)C)C(=O)c3ccc4ccccc4c3)sc2c1	0	-6.02
Cc1ccc(NC(=O)c2ccc3c(c2)N(CC(=O)N2CCCCC2)C(=O)C(C)(C)O3)cc1	0	-7.89
COCC(C)NC(=O)COCc1cc(-c2ccc3c(c2)OCO3)on1 (stereo not drawn)	0	0
CCOc1cc(/C=N/Nc2nc(N3CCCC3)nc(N3CCCC3)n2)ccc1O	0	-8.3
O=c1c2ccccc2nc(SCc2cccc(F)c2)n1Cc1ccco1	0	-6.2
O=C(Nc1ccccc1)Nc1n[nH]c2nnc(-c3ccccc3)c(-c3ccccc3)c12	0	0
Cc1nc(=S)c2ccccc2[nH]1	0	0
O=C(NCCc1ccc(Cl)cc1)c1cc(-c2ccccn2)nc2ccccc12	0	-6.5
CCCCOP(=O)(OCCCC)C(Nc1ccc(C(=O)OCC)cc1)c1ccncc1 (stereo not drawn)	0	-5.74
O=C(NCc1ccccc1)c1ccccc1C(=O)c1ncc[nH]1	-	0
COC1c2ccccc2C(=O)N1Cc1ccc(F)cc1 (stereo not drawn)	-	0
COc1ccc(NC(=O)N(C2CCCCC2)C(C)c2cccnc2)c(OC)c1 (stereo not drawn)	-	0
O=C(Nc1ccccc1-c1ccccc1)c1ccccc1Br	0	-6.3
CCC1(CC)C(=O)C2=C3C1[C@H](C(=O)OC)CC(C(=O)OC)C[C@H]3n1c(=O)n(C)c(=O)n1[C@H]2C (stereo partly drawn)	0	-7.48
CC(C)CNC(=S)NC(=O)c1ccc([N+](=O)[O-])cc1	0	0
c1ccc(OCCCCN2CCCCC2)cc1	-	0
